Active and inactive are the calls of the source. Unless noted, how the calls were made is not given here.

Assay [1] can be described thus: compounds binding Alexa647 anti-His antibody – biochemical, small-molecule microarray, 635 nm fluorescence, artefact control for SMM control protein annotation, primary screen (AID 1128).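 Further: score merges feature fluorescence with signal-to-noise for each printed compound spot.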 The conditions noted are these: higher = more signal.
Assay [2] relates to Human papillomavirus type 1a E7 protein (residues 1-88). Nature of the assay: HPV1a E7 small-molecule binders, primary screen, biochemical, small-molecule microarray, residues 1-88, 635 nm (AID 1129). The conditions noted are these: small-molecule microarray binding, fluorescence 635 nm; higher = more signal.
The target in assay [3] is Focal adhesion kinase 1 (Homo sapiens) (UniProt Q05397). Put plainly: PTK2 protein binding on printed compound slides – biochemical, small-molecule microarray, 635/667 nm fluorescence, BSA, DTT, primary screen (AID 1130).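 Further: composite of spot emission at 667 nm and signal to noise over triplicate slides.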 The conditions noted are these: 635 nm fluorescence, higher = more signal.
The subject of assay [4] is Fibrinogen (Alexa647-labelled). Put plainly: Alexa647-fibrinogen binding to printed small molecules – biochemical, small-molecule microarray, 635/667 nm fluorescence, artefact control for SMM control-protein annotation, profiling panel (AID 1131).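 Further: z-score merges 667 nm fluorescence with per-spot signal-to-noise over triplicate slides.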 The conditions noted are these: fibrinogen-A647 binding fluorescence, higher = more signal.
Assay [5] has as its target Follistatin (Homo sapiens) (UniProt P19883). Put plainly: FST protein binding to printed compounds – biochemical, small-molecule microarray, 635/667 nm fluorescence, primary screen (AID 1132). The conditions noted are these: 635 nm fluorescence, higher = more signal.
Assay [6] deals with Fibroblast growth factor 2 (Homo sapiens) (UniProt P09038). Nature of the assay: basic fibroblast growth factor binding to printed compounds – biochemical, small-molecule microarray, 635/667 nm fluorescence, primary screen (AID 1133). Conditions: FGF2, fluorescence 635/667, higher = more signal.
Assay [7] is described as follows: JC-1 mitochondrial potential readout, lung cancer cells – cell-based, A549, JC-1 fluorescence, basal, 24 h, 100 nL, profiling panel (AID 1138).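 Further: A549 lung adenocarcinoma cells under basal conditions with no added stimulus; test concentration not given here.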 The conditions noted are these: higher = more signal.
For the next assay, the system named is Lefty1. Nature of the assay: Lefty1 protein binding to printed compounds – biochemical, small-molecule microarray, 635/667 nm fluorescence, primary screen (AID 1139). The conditions noted are these: fluorescence 635/667, higher = more signal.
Assay [8] relates to wheat germ agglutinin (Triticum aestivum), Alexa647-labelled. Nature of the assay: Alexa647-WGA lectin binding to printed small molecules – biochemical, small-molecule microarray, 635/667 nm fluorescence, artefact control for SMM control-protein annotation, profiling panel (AID 1140).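 Further: score merges 667 nm feature emission with signal to noise over triplicate slides.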 Conditions: WGA-A647 binding, 635 nm fluorescence, higher = more signal.
Assay [9] concerns the target Luciferin 4-monooxygenase (Photinus pyralis) (UniProt P08659). Nature of the assay: inhibition of purified Photinus pyralis luciferase – biochemical, luminescence, purified enzyme, 2006 set, primary screen (AID 1141).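 Further: cell-free assay with purified firefly luciferase at 100 ng per well in PBS; test concentration not given here.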 The conditions noted are these: purified firefly luciferase, SteadyGlo luminescence, 30 min; higher = more signal, called active from +8 up or from −8 down.

Assay [10] concerns Wnt5a (protein binding on small-molecule microarray). Nature of the assay: small molecules binding Wnt5a protein – biophysical, small-molecule microarray, 635/667 nm fluorescence, primary screen (AID 1142).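 Further: fluorescence read at 667 nm with signal to noise per printed feature.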 Conditions: 635 nm fluorescence, higher = more signal.
A short description of assay [11]: ATP-based viability of Huh7 replicon cells – cell-based, CellTiter-Glo luminescence, basal, 48 h, cytotoxicity control for HCV replication inhibitor project, primary screen (AID 1143).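 Further: Huh7 hepatoma cells carrying a hepatitis C replication reporter with no stimulus; test concentration not given here.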 Conditions: higher = more signal, called active from +8 up or from −8 down.
Assay [12] can be described thus: Pseudomonas biofilm growth suppression – PAO1 strain, BacTiter-Glo luminescence, LB-PBS, primary screen (AID 1144). Conditions: P. aeruginosa PAO1 biofilm, 12 h, higher = more signal.
Assay [13] in a line: basal CRE-LacZ reporter activity in PC12 – cell-based, unstimulated, primary screen (AID 1145). Conditions: no forskolin, luminescence, 4.5 h, higher = more signal, called active from +8 up or from −8 down.
Assay [14] is described as follows: forskolin-driven CRE-LacZ activity in PC12 – cell-based, CRE-LacZ reporter, forskolin-stimulated, primary screen (AID 1146).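 Further: PC12 cells with 6xCRE LacZ reporter stimulated by forskolin 10 µM; beta-galactosidase reporter signal reflecting CREB driven transcription.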 The conditions noted are these: luminescence, 4.5 h, higher = more signal, called active from +8 up or from −8 down.
Assay [15] has as its target Streptavidin (Streptomyces avidinii) (UniProt P22629). Put plainly: compounds binding control protein streptavidin – biophysical, small-molecule microarray, 635/667 nm fluorescence, artefact control for SMM compound annotation, primary screen (AID 1147).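 Further: signal reflects streptavidin binding to arrayed compounds as a control protein.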 Conditions: higher = more signal.
The nature of assay [16]: probe aInhba binding on compound microarray – biochemical, small-molecule microarray, 635/667 nm fluorescence, primary screen (AID 1148).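 Further: score merges 667nm spot fluorescence with signal-to-noise for antibody binding to printed compounds.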 The conditions noted are these: higher = more signal.
Assay [17] deals with Torsin-1A (Homo sapiens) (UniProt O14656). Put plainly: TOR1A wild-type binding on microarray – cell lysate, small-molecule microarray, lysate, 635/667 nm, primary screen (AID 1149). The conditions noted are these: COS7 hTOR1A-WT lysate, 635 nm fluorescence, higher = more signal.
For assay [18] the target is unchanged. Put plainly: torsin A mutant lysate binding on microarrays – cell lysate, small-molecule microarray, COS7 lysate, 635/667 nm fluorescence, primary screen (AID 1150).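 Further: score pools 667 nm emission and signal to noise measuring lysate protein binding.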 Conditions: COS7 hTOR1A mutant lysate, 635 nm fluorescence, higher = more signal.
For assay [19], the system named is Sonic hedgehog protein (Shh). Nature of the assay: Sonic hedgehog microarray binding compounds – biochemical, small-molecule microarray, 635/667 nm fluorescence, primary screen (AID 1151).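 Further: Shh protein binding to compounds spotted on small-molecule microarray slides; score combines spot fluorescence intensity with signal-to-noise across triplicate slides.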 The conditions noted are these: 635 nm fluorescence, higher = more signal.

Chain of Focal adhesion kinase 1 (Homo sapiens) (Q05397 whole entry, looked up): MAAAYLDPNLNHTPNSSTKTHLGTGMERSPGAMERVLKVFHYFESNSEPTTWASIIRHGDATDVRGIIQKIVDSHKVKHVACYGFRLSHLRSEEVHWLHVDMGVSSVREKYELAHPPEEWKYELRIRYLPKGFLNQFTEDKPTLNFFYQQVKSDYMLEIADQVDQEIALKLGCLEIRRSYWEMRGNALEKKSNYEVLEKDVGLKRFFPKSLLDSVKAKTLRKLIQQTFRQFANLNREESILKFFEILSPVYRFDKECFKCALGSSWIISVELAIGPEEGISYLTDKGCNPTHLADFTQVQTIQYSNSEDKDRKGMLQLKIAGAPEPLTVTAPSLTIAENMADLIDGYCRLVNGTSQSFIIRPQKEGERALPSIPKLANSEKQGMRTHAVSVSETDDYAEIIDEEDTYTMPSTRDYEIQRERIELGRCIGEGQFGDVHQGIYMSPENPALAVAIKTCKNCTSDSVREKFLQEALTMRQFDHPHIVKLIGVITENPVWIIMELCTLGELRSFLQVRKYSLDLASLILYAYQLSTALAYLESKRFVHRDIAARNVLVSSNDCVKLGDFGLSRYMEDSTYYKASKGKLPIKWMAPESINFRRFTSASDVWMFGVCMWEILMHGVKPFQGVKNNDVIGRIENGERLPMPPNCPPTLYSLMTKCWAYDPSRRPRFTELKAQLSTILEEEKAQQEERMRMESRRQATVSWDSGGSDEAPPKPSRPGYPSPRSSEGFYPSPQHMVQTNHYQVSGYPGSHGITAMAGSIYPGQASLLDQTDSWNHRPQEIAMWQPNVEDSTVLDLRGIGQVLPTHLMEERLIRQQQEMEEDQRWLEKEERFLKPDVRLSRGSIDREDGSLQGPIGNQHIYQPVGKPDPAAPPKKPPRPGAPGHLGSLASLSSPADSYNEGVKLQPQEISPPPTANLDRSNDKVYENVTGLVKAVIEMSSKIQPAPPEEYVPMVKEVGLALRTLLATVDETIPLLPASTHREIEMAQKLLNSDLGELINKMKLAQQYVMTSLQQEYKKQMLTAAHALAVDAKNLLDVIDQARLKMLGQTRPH
Chain of Streptavidin (Streptomyces avidinii) (P22629 whole entry, looked up): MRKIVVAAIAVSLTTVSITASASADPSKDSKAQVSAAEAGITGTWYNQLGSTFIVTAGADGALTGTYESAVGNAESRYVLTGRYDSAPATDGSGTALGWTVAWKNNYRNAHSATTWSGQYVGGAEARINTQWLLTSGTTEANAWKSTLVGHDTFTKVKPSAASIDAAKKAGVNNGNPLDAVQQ
Chain of Torsin-1A (Homo sapiens) (O14656 whole entry, looked up): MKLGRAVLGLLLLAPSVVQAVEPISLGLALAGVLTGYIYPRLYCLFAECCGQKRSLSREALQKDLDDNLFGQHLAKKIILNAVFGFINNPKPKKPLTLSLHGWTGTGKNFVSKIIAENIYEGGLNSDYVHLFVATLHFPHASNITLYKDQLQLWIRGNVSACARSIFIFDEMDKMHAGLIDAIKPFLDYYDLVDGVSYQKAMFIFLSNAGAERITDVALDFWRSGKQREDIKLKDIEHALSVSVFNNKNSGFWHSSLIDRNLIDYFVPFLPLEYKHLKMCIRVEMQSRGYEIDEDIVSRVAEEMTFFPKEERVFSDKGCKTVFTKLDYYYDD
Chain of Fibroblast growth factor 2 (Homo sapiens) (P09038 whole entry, looked up): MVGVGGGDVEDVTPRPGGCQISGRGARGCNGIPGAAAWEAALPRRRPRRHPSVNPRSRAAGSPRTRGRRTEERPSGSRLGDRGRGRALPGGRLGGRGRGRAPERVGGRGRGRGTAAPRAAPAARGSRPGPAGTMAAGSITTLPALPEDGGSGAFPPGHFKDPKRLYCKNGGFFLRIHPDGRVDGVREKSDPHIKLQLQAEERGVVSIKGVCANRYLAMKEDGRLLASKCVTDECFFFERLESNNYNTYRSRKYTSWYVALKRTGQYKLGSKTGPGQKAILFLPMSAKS
Chain of Luciferin 4-monooxygenase (Photinus pyralis) (P08659 whole entry, looked up): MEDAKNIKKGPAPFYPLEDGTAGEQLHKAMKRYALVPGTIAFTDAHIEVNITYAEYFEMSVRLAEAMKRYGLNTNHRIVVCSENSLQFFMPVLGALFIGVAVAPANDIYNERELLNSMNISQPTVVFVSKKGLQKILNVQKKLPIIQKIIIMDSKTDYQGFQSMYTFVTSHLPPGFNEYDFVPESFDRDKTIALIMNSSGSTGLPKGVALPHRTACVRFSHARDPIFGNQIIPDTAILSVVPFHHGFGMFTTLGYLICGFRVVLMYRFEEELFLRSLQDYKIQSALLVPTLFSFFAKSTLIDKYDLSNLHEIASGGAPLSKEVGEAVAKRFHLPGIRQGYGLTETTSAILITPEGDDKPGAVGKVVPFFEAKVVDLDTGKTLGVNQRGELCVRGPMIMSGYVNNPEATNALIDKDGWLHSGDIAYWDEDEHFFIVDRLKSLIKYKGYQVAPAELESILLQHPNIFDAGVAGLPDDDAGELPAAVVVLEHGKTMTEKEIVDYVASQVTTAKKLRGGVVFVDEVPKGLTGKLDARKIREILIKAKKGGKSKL
Chain of Follistatin (Homo sapiens) (P19883 whole entry, looked up): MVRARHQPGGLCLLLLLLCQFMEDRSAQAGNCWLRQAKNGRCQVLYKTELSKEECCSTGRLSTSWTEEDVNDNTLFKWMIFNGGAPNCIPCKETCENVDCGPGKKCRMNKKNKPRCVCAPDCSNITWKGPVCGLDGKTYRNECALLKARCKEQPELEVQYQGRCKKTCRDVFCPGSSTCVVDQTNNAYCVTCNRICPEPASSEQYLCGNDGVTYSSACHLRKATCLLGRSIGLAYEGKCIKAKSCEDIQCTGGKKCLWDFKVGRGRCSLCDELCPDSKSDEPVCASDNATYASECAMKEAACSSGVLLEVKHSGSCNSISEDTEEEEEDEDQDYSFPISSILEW

Take `CCCCc1cn(C[C@H](Cc2ccccc2)NC(=O)N[C@H](CO)CCc2oc(C(C)=O)c(C(=O)OC)c2C(=O)OC)nn1`: the composite z-score in [1] was determined as 0.97; in assay [2] it was 1.2; in assay [3], 0.54; in assay [4], 0.921; in [5], 1.18; in assay [6], 0.866. For the same compound, the composite z-score with Lefty1 was 1.16; in assay [8], 0.445; in [10], 0.276; in assay [15] it was 0.881; in [16], -0.0448; with Torsin-1A (Homo sapiens) [17], 0.992. Besides, the results for the composite z-score (in the assay with Torsin-1A (Homo sapiens) [18]; in assay [19]) were 0.454 and 1.99, respectively. The z-score in [7] was -0.419; in [9] it was 1.29 (inactive); in assay [11] it was -2.8 (inactive); in assay [12] it was -1.09 (inactive); in [13], 1.02 (inactive); in assay [14], 0.549 (inactive).

Consider `COC(=O)[C@@]1(Cc2ccc(OC)cc2)[C@H]2c3cc(C(=O)N4CCCC4)n(Cc4ccc(OC)c(OC)c4)c3C[C@H]2CN1C(=O)c1ccccc1`, for which the composite z-score in [1] stood at 2.04; in assay [2], 1.22; in assay [3], 0.343; in [4], 0.607; in assay [5], 1.37; in [6] it was 0.515. The composite z-score in the assay with Lefty1 is 0.724; in [8], 0.742; in assay [10] it was 0.753; in assay [15], 2.03; in assay [16], 0.955; with Torsin-1A (Homo sapiens) [17], 0.201. The composite z-score is 0.695 in the assay with Torsin-1A (Homo sapiens) [18] and 0.464 in assay [19]. For the same compound, the z-score in [7] was 1.58; in [9] it was 2.16 (inactive); in assay [11], -2.2 (inactive); in assay [12], -0.139 (inactive); in assay [13], 0.959 (inactive); in assay [14], -0.265 (inactive).

With `C=CC[C@]1(C(=O)N2CCCCC2)N=C(c2ccc(OCCCO)cc2)O[C@H]1c1ccccc1`, the composite z-score is 2.2 in assay [1]; 1.19 in assay [2]; 0.702 in assay [3]; 0.928 in assay [4]; 1.3 in assay [5]; -0.165 in assay [6]. The composite z-score was -0.395 with Lefty1; 0.676 in [8]; 0.15 in [10]; 0.224 in [15]; 0.573 in assay [16]; 0.29 with Torsin-1A (Homo sapiens) [17]. In addition, the composite z-score is 1.11 in the assay with Torsin-1A (Homo sapiens) [18] and -0.328 in assay [19]. The z-score in [7] is 1.48; in [9], -0.728 (inactive); in assay [11] it was -3.83 (inactive); in assay [12] it was 0.351 (inactive); in assay [13], 2.73 (inactive); in assay [14] it was 0.0819 (inactive).

Regarding `COC(=O)[C@@]1(Cc2ccc(OC)cc2)[C@H]2c3cc(C(=O)N(C)C)n(CCN4CNCC4=O)c3C[C@H]2CN1C(=O)c1ccccc1`, the composite z-score in assay [1] is 0.492; in assay [2] it was 0.803; in [3] it was 0.598; in assay [4], 0.151; in assay [5], -0.589; in assay [6], -0.294. Further, the composite z-score was -0.44 in the assay on Lefty1; 0.459 in assay [8]; 0.0523 in assay [10]; 0.494 in assay [15]; -0.0736 in assay [16]; -0.322 with Torsin-1A (Homo sapiens) [17]. In addition, the composite z-score with Torsin-1A (Homo sapiens) [18] was -0.502; in assay [19] it was -2.07. Moreover, the z-score in [7] is 1; in assay [9] it was 2.82 (inactive); in assay [11], -0.582 (inactive); in assay [12], 0.726 (inactive); in [13] it was -0.754 (inactive); in [14], -0.403 (inactive).

For the compound `COC(=O)c1c(CC[C@@H](CO)NC(=O)N2CCC[C@H]2Cn2cc(-c3ccccn3)nn2)oc(C(C)=O)c1C(=O)OC`, the composite z-score in assay [1] was 0.0014; in assay [2], 0.282; in [3], 0.16; in [4] it was -0.975; in [5] it was -0.0633; in assay [6] it was 0.123. The composite z-score with Lefty1 was 0.427; in [8], 0.0776; in assay [10], -0.249; in [15], -0.281; in assay [16], -0.0178; with Torsin-1A (Homo sapiens) [17], 0.0323. The composite z-score with Torsin-1A (Homo sapiens) [18] was 1.2; in assay [19], 0.515. For the same compound, the z-score is -0.53 in assay [7]; 0.793 (inactive) in assay [9]; -1.44 (inactive) in assay [11]; -0.95 (inactive) in assay [12]; 0.395 (inactive) in assay [13]; -0.0037 (inactive) in assay [14].

Regarding `CCOC(=O)[C@H]1C/C=C/C[C@H](C(=O)OCC)C(=O)O[C@H]2[C@@H](OC)O[C@H](CO)[C@@H](OC(=O)Nc3ccc(C#N)cc3)[C@@H]2OC1=O`, the composite z-score is 0.514 in assay [1]; 0.45 in assay [2]; 0.499 in assay [3]; -0.274 in [4]; 0.336 in [5]; 0.121 in assay [6]. For the same compound, the composite z-score is 0.519 in the assay on Lefty1; 0.852 in [8]; 0.121 in assay [10]; -0.576 in [15]; -0.128 in assay [16]; 0.392 with Torsin-1A (Homo sapiens) [17]. Also, the composite z-score with Torsin-1A (Homo sapiens) [18] was found to be 1.08; in [19], 0.673. Moreover, the z-score in assay [7] is -1.92; in [9] it was 0.215 (inactive); in [11] it was -6.66 (inactive); in assay [12] it was -2.89 (inactive); in [13] it was -1.29 (inactive); in assay [14] it was -1.66 (inactive).

(Values after PubChem BioAssay.)
